Measurements: the supplement of paper PMC12636033
± gives the standard deviation of the averaged measurements. The full ranking holds about 33,000 sequences; the median of “E-score (rank enrichment, -0.5 to 0.5)” is about -0.0068, and the highest 2% start at about 0.24. The entries come from a sample that favours the highest values as a whole.

What follows are sequences tested on muMax20 (Max(13-93) K31hArg/K57hArg, M65Nle) (assay: PBM 8-mer E-score (E-score (rank enrichment, -0.5 to 0.5)); higher = stronger preferential binding).
Experimental: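 Protein binding microarray (universal PBM chip covering all 10-mers in fixed probe flanks) with chemically synthesized human Max(13-93) bHLH-LZ analogs (not full-length Max) bearing noncanonical residues (hArg, Tha, Aib, Nle at 65) and aromatic Cys staples. Read-out per 8-mer (and its reverse complement): E-score (rank-based enrichment, -0.5 to 0.5) and Z-score of median probe intensity.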

TAATAAAA and AAATAAAA are within error of each other in “PBM 8-mer E-score” value: 0.246 ± 0.0097 for the first, 0.252 ± 0.023 for the second.

Going from CAATAAAA to GAATAAAA, the “PBM 8-mer E-score” value falls from 0.197 ± 0.038 to 0.0698 ± 0.033.

AAAATAAA and AAATAAAT are within error of each other in “PBM 8-mer E-score” value: 0.116 ± 0.064 for the first, 0.156 ± 0.054 for the second.

AAGCGTCC and ACCTAGAT are within error of each other in “PBM 8-mer E-score” value: -0.0322 ± 0.057 for the first, -0.0454 ± 0.032 for the second.

First: TGGGAAAA
Second: CTTTTTTC
The “PBM 8-mer E-score” value of the first is lower: 0.0021 ± 0.034 for the first, 0.127 ± 0.031 for the second.

ATTCGCTA and CATCCATC are within error of each other in “PBM 8-mer E-score” value: 0.0997 ± 0.028 for the first, 0.0727 ± 0.029 for the second.

Going from GGGGTACC to GCATATAA, the “PBM 8-mer E-score” value rises from -0.196 ± 0.038 to 0.113 ± 0.027.

First: CTATTACA
Second: AAATTATT
The “PBM 8-mer E-score” value of the first is lower: 0.171 ± 0.028 for the first, 0.2538 ± 0.0012 for the second.

First: ATATTACA
Second: ACATTATA
The “PBM 8-mer E-score” value of the first is lower: 0.137 ± 0.011 for the first, 0.21 ± 0.031 for the second.

CTATTACC and CTATTATA are within error of each other in “PBM 8-mer E-score” value: 0.0779 ± 0.076 for the first, 0.0941 ± 0.095 for the second.

Compared with ATATTACC, GTATTACA is higher in “PBM 8-mer E-score” value: 0.244 ± 0.0062 for the first, 0.3133 ± 0.0018 for the second.

AAATTATG and AAATTATA are within error of each other in “PBM 8-mer E-score” value: 0.211 ± 0.015 for the first, 0.173 ± 0.054 for the second.

Compared with GCATTACA, ATATTATA is higher in “PBM 8-mer E-score” value: 0.142 ± 0.017 for the first, 0.308 ± 0.012 for the second.

Compared with CCCTTTCG, AGAACTAC is higher in “PBM 8-mer E-score” value: -0.143 ± 0.066 for the first, 0.126 ± 0.015 for the second.

CAGTGGGA and CGAACAGA are within error of each other in “PBM 8-mer E-score” value: -0.0398 ± 0.11 for the first, -0.107 ± 0.056 for the second.

AGCCTATC and AACTTCTC are within error of each other in “PBM 8-mer E-score” value: 0.0159 ± 0.029 for the first, -0.0128 ± 0.016 for the second.

Compared with CAGAGTTA, GCATTATA is higher in “PBM 8-mer E-score” value: -0.06527 ± 0.00021 for the first, 0.129 ± 0.031 for the second.

ATATTATC and AGATTATG are within error of each other in “PBM 8-mer E-score” value: 0.0756 ± 0.14 for the first, 0.00982 ± 0.022 for the second.

GTATTATA and ATATTATG are within error of each other in “PBM 8-mer E-score” value: 0.256 ± 0.063 for the first, 0.276 ± 0.015 for the second.

GTATTAGA and GTATTAAA are within error of each other in “PBM 8-mer E-score” value: 0.213 ± 0.0064 for the first, 0.178 ± 0.049 for the second.

First: CTATTAGA
Second: ATATTAGA
The “PBM 8-mer E-score” value of the first is lower: -0.0357 ± 0.074 for the first, 0.302 ± 0.026 for the second.

AAACGGAA and CCTAGTAC are within error of each other in “PBM 8-mer E-score” value: -0.0336 ± 0.073 for the first, 0.0875 ± 0.082 for the second.

Going from ACTTCCTC to AACGCTAG, the “PBM 8-mer E-score” value falls from 0.052 ± 0.096 to -0.145 ± 0.08.

Going from AAAACAAC to AAAACAAT, the “PBM 8-mer E-score” value rises from 0.00369 ± 0.069 to 0.265 ± 0.029.

Compared with AAAACAGT, AAAACAGG is lower in “PBM 8-mer E-score” value: 0.252 ± 0.029 for the first, -0.0042 ± 0.15 for the second.

First: AAAACAGC
Second: AAAACAAG
The “PBM 8-mer E-score” value of the first is lower: 0.0469 ± 0.026 for the first, 0.111 ± 0.034 for the second.

GGGCTAAC and ACCAGCCC are within error of each other in “PBM 8-mer E-score” value: -0.0713 ± 0.048 for the first, -0.112 ± 0.14 for the second.

ACGTGACT and ACGTGACC are within error of each other in “PBM 8-mer E-score” value: 0.234 ± 0.088 for the first, 0.302 ± 0.02 for the second.

Compared with CCGTGACC, AGGTGACG is higher in “PBM 8-mer E-score” value: -0.272 ± 0.029 for the first, -0.141 ± 0.091 for the second.

Compared with GCGTGACC, CCGTGACG is lower in “PBM 8-mer E-score” value: 0.0743 ± 0.024 for the first, -0.149 ± 0.01 for the second.

Going from ACGTGACA to CCGTGACA, the “PBM 8-mer E-score” value falls from 0.312 ± 0.043 to 0.0799 ± 0.03.

First: ACGTGACG
Second: ACCAGAAC
The “PBM 8-mer E-score” value of the first is higher: 0.271 ± 0.058 for the first, 0.0216 ± 0.026 for the second.

Going from AGCGGCCA to TAGTACTA, the “PBM 8-mer E-score” value rises from -0.227 ± 0.059 to 0.0405 ± 0.17.

AAGGCGGA and TAGGCCCA are within error of each other in “PBM 8-mer E-score” value: -0.113 ± 0.044 for the first, -0.123 ± 0.016 for the second.

Compared with CCAATTTA, GTGCCCTA is lower in “PBM 8-mer E-score” value: 0.131 ± 0.034 for the first, -0.0334 ± 0.02 for the second.

Compared with ACGTTATG, ACGTTATC is lower in “PBM 8-mer E-score” value: 0.282 ± 0.057 for the first, 0.0863 ± 0.046 for the second.

Compared with ACGTTATA, CCTGTACA is lower in “PBM 8-mer E-score” value: 0.228 ± 0.019 for the first, 0.0242 ± 0.16 for the second.

ATACACAG and ATACATAG are within error of each other in “PBM 8-mer E-score” value: 0.0766 ± 0.089 for the first, 0.181 ± 0.13 for the second.

First: ATACACAT
Second: CTACATAA
The “PBM 8-mer E-score” value of the first is higher: 0.318 ± 0.0071 for the first, 0.0871 ± 0.052 for the second.

CTACATAC and AGACATAC are within error of each other in “PBM 8-mer E-score” value: 0.178 ± 0.042 for the first, 0.0812 ± 0.086 for the second.

TTACATAA and ATACACAC are within error of each other in “PBM 8-mer E-score” value: 0.24 ± 0.0072 for the first, 0.208 ± 0.053 for the second.

Compared with ATACATAT, GTACATAA is lower in “PBM 8-mer E-score” value: 0.254 ± 0.075 for the first, 0.175 ± 0.0024 for the second.

First: AGACATAG
Second: AGACATAT
The “PBM 8-mer E-score” value of the first is lower: -0.014 ± 0.18 for the first, 0.29 ± 0.014 for the second.
